The target in test [1] is Glutathione S-transferase omega-1 (Homo sapiens) (UniProt P78417). Nature of the test: recombinant GSTO1 blockers, retest – biochemical, fluorescence polarization, triplicate, counter-screen for RBBP9 inhibitor project, confirmation (AID 2176;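 active means inhibition above the primary screen's cutoff, its mean inhibition plus 3 SD, cut at about 35% in these data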;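 further: loss of polarization as inhibitors block binding of rhodamine sulfonate ester activity probe; 0% = GSTO1 with DMSO and 100% = wells lacking GSTO1 enzyme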). Particulars: recombinant GSTO1, probe fluorescence polarization; at 5.96 µM; active compounds read high.
Test [2] addresses Protein phosphatase methylesterase 1 (Homo sapiens) (UniProt Q9Y570). Put plainly: human PME-1 methylesterase inhibition confirmation – biochemical, fluorescence polarization, FP-Rh probe, triplicate (AID 2171).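 Further: 0% = enzyme with DMSO and 100% = wells lacking PME-1.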 Particulars: recombinant PME-1, FP-Rh probe fluorescence polarization; at 5.9 µM; active compounds read high. For orientation: Fluorescence polarisation rises when a labelled molecule tumbles more slowly, as on binding a larger partner.

Test [3] can be described thus: StAR promoter reporter inhibitors, counter-screen for LRH-1 inverse agonist project, cell-based, luminescence, high throughput (AID 651611; in the data active means inhibition above about 28%). Particulars: StAR promoter luciferase reporter counterscreen, at 3.6 µM, active compounds read high. In general terms: The purpose of a counterscreen is to sort out artefacts and off-target activity.
Test [4] has as its target Nuclear receptor subfamily 5 group A member 2 (Homo sapiens) (UniProt O00482). Put plainly: NR5A2 activity suppression in reporter cells – cell-based, luminescence, confirmation (AID 651613; in the data active means inhibition above about 42%;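 further: HEK293T cells co-transfected with LRH-1 and StAR promoter luciferase reporter; 0% = vehicle wells and 100% = parental cells lacking receptor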). The following applies: cell-based LRH-1 luciferase reporter, inverse agonism; at 3.6 µM; active compounds read high. Background: Reporter assays use an easily measured gene product as a stand-in for the process of interest.

In test [5] the target is Steroidogenic factor 1 (Homo sapiens) (UniProt Q13285). Nature of the test: inverse agonism at SF1 nuclear receptor – cell-based, luminescence, high throughput, counter-screen for LRH-1 inverse agonist project (AID 651614; in the data active means inhibition above about 44%;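 further: cells cotransfected with StAR promoter reporter and SF1 expression vector; 0% = vehicle on cells with receptor and 100% = vehicle on cells lacking receptor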). Particulars: cell-based SF1 luciferase reporter, at 3.6 µM, active compounds read high.
Test [6] in a line: compounds suppressing VP16-driven luciferase signal – cell-based, luminescence, high throughput, counter-screen for LRH-1 inverse agonist project (AID 651615; in the data active means inhibition above about 33%). Particulars: Gal4-VP16 luciferase reporter cells, at 3.6 µM, active compounds read high.
Test [7] has as its target Nuclear receptor coactivator 3 (Homo sapiens) (UniProt Q9Y6Q9). Put plainly: NCOA3 GAL4-fusion reporter inhibition – cell-based, luminescence, quadruplicate, confirmation (AID 588792;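 active means mean inhibition over 43.08%, the solvent-only control mean plus 3 SD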;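 further: 0% = DMSO treated cells and 100% = gossypol at 36 µM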). Particulars: HEK293 GAL4-SRC3 luciferase reporter, at 3.6 µM, active compounds read high.
Test [8] concerns transactivating tegument protein VP16 (Human herpesvirus 1), Gal4-VP16 luciferase reporter. Nature of the test: repression of VP16-driven luciferase reporter – cell-based, luminescence, high throughput, counter-screen for SRC3 inhibitor project (AID 588794; in the data active means inhibition above about 30%). Particulars: mammalian cells, at 3.6 µM, active compounds read high.
Test [9] in a line: repression of VP16-driven luciferase reporter – cell-based, luminescence, high throughput, counter-screen for SRC1 inhibitor project (AID 588824; in the data active means inhibition above about 25%). The following applies: cell-based VP16 transactivation luciferase luminescence; at 3.6 µM; active compounds read high.
Test [10] has as its system transactivating tegument protein VP16 (Human herpesvirus 1). Nature of the test: compounds suppressing VP16-driven luciferase signal – cell-based, luminescence, single concentration, counter-screen for SRC2 inhibitor project (AID 652007; in the data active means inhibition above about 36%). The following applies: cell-based VP16 transactivation luciferase reporter, at 8.9 µM, active compounds read high.
Test [11] concerns the target Nuclear receptor coactivator 2 (Homo sapiens) (UniProt Q15596). Put plainly: inhibition of GAL4-SRC2 driven luciferase expression – cell-based, luminescence, HEK293, triplicate, confirmation (AID 652008;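 active means mean inhibition above 46.5%, the solvent-only control mean plus 3 SD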;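 further: 0% = DMSO-treated cells and 100% = Gossypol at 36 µM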). The following applies: HEK293 GAL4-SRC2 luciferase reporter, at 8.9 µM, active compounds read high.
In test [12] the target is Nuclear receptor coactivator 1 (Homo sapiens) (UniProt Q15788). Nature of the test: NCOA1 GAL4-fusion reporter inhibition – cell-based, luminescence, quadruplicate, confirmation (AID 588820;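 active means mean inhibition above 46.68%, the untreated control wells mean plus 3 SD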;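 further: 0% = DMSO wells and 100% = gossypol 36 µM treated wells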). The following applies: HEK293 GAL4-SRC1 luciferase reporter, at 3.6 µM, active compounds read high.
Test [13] deals with Platelet-activating factor acetylhydrolase (Homo sapiens) (UniProt Q13093). Nature of the test: inhibition of plasma PAF acetylhydrolase – biochemical, fluorescence polarization, human, confirmation (AID 463230;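 active means mean inhibition of the triplicate above the hit cutoff set for the earlier primary screen, cut at about 25% in these data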;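 further: 0% = enzyme with DMSO and 100% = wells lacking pPAFAH enzyme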). Particulars: recombinant pPAFAH, FP-Rh probe fluorescence polarization; at 3.39 µM; active compounds read high.
Test [14] in a line: reduced OD of T4-infected AddAB+ E. coli – absorbance, E. coli V3065, T4 phage, triplicate, AddAB inhibitor project, confirmation (AID 488942;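 active means mean inhibition above a set limit taken from the earlier primary screen, cut at about 13% in these data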;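 further: higher means less bacterial growth since AddAB block lets phage replicate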). Particulars: E. coli V3065 expressing H. pylori AddAB, at 11.9 µM, active compounds read high, T4 phage with gene 2 nonsense mutations.
A short description of test [15]: reduced OD of phage-infected RecBCD+ V66 E. coli – absorbance, mutant T4 phage, counter-screen for AddAB inhibitor project (AID 488955;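 active means mean inhibition above the mean of solvent-only control wells plus 3 SD, cut at about 4% in these data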;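 further: optical density read after an 18 h incubation at 37 °C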). Particulars: OD growth, at 11.9 µM, active compounds read high.
Test [16] in a line: bacterial growth inhibitors – absorbance, counter-screen for AddAB inhibitor project, confirmation (AID 488956; in the data active means inhibition above about 25%). Particulars: bacterial viability, absorbance (AddAB counterscreen); at 11.9 µM; active compounds read high.
Test [17] has as its target Platelet-activating factor acetylhydrolase IB subunit alpha1 (Homo sapiens) (UniProt Q15102). Put plainly: inhibition of PAF acetylhydrolase 1B subunit 3 – biochemical, fluorescence polarization, human, confirmation (AID 493032;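 active means average inhibition over triplicate runs above the hit cutoff set in the earlier primary screen, cut at about 25% in these data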;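 further: 0% = enzyme with DMSO and 100% = wells lacking PAFAH1B3 protein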). Particulars: recombinant PAFAH1B3, FP-Rh activity-based probe, at 3.39 µM, active compounds read high.
In test [18] the target is Serine protease HTRA1 (Homo sapiens) (UniProt Q92743). Nature of the test: confirming inhibition of human HTRA1 – biochemical, fluorescence polarization, confirmation (AID 540248;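 active means mean inhibition over three repeats above a set limit taken from the earlier primary screen, cut at about 37% in these data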;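 further: 0% = HTRA1 with DMSO and 100% = wells lacking HTRA1; inhibitors block probe binding so polarization drops and inhibition rises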). Particulars: recombinant HTRA1, FP-rhodamine activity-based probe, at 5.96 µM, active compounds read high.

Structures are written as SMILES. Values without a mark were called inactive. The list shows a part of the results. The source made the active and inactive calls.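 How the source made its calls, unless noted: active means inhibition above the hit cutoff set in the earlier primary screen (cut at about 27% in these data); inactive means the rest.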

Chain of Nuclear receptor coactivator 2 (Homo sapiens) (Q15596 whole entry, looked up, the tested form may be a part): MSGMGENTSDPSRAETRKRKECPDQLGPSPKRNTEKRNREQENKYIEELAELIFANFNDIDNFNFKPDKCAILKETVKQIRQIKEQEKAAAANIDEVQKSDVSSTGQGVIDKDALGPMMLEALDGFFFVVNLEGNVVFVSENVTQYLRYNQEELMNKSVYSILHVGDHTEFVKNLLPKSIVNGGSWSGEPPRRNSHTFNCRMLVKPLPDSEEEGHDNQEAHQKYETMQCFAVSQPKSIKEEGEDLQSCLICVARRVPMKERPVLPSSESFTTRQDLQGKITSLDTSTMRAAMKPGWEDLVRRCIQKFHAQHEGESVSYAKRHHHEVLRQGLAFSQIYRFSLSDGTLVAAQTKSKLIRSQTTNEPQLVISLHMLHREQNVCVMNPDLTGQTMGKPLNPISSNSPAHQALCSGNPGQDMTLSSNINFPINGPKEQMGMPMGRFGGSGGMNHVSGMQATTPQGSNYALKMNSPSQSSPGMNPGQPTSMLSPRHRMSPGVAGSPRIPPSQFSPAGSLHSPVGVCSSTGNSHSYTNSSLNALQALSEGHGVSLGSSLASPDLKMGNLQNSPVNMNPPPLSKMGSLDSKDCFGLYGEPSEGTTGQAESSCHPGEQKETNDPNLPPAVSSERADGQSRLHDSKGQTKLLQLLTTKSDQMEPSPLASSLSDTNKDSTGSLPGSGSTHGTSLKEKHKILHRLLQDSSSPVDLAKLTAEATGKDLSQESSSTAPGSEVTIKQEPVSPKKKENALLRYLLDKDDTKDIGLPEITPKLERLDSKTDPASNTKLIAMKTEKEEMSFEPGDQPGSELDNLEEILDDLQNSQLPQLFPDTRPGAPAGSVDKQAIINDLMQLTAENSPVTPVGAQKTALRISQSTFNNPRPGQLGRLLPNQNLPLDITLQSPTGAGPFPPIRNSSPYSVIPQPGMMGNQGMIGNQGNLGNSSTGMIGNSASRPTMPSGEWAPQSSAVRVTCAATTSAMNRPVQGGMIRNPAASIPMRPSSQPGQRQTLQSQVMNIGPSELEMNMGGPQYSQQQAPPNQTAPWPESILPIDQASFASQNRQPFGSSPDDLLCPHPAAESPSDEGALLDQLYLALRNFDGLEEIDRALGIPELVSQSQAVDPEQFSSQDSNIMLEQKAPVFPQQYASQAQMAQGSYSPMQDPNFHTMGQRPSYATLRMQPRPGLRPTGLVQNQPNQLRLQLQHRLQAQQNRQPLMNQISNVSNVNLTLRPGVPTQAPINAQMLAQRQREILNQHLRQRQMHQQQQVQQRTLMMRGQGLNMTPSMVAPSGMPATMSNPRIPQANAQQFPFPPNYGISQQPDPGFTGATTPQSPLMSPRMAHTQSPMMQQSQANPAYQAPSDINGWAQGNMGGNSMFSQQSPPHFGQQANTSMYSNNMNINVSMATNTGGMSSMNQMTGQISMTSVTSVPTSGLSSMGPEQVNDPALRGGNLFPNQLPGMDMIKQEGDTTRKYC
Chain of Nuclear receptor subfamily 5 group A member 2 (Homo sapiens) (O00482 whole entry, looked up): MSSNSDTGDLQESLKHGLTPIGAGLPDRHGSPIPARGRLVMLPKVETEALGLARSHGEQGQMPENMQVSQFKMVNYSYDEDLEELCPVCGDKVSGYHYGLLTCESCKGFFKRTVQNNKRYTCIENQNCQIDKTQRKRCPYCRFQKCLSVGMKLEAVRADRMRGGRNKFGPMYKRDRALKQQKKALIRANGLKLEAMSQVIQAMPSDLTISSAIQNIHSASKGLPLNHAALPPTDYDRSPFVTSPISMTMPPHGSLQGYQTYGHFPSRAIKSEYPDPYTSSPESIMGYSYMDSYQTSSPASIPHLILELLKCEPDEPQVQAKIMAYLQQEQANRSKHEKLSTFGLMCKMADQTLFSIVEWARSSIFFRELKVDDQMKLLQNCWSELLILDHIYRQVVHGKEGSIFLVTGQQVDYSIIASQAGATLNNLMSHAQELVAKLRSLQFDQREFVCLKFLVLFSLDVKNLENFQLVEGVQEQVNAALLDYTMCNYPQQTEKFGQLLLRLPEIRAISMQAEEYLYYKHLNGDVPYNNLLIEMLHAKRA
Chain of Steroidogenic factor 1 (Homo sapiens) (Q13285 whole entry, looked up, the tested form may be a part): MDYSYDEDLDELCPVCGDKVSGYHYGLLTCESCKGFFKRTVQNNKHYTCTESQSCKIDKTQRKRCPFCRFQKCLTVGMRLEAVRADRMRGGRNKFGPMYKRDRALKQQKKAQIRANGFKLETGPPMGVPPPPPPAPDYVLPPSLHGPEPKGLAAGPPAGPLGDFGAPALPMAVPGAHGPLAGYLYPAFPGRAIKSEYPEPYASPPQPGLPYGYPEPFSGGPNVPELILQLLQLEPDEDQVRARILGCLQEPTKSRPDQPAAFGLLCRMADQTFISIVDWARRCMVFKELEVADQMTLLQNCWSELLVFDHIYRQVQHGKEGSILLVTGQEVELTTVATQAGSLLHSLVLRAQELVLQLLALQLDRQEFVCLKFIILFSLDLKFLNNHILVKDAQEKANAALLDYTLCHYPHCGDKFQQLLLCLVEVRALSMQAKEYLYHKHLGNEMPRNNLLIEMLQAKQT
Chain of Nuclear receptor coactivator 1 (Homo sapiens) (Q15788 whole entry, looked up, the tested form may be a part): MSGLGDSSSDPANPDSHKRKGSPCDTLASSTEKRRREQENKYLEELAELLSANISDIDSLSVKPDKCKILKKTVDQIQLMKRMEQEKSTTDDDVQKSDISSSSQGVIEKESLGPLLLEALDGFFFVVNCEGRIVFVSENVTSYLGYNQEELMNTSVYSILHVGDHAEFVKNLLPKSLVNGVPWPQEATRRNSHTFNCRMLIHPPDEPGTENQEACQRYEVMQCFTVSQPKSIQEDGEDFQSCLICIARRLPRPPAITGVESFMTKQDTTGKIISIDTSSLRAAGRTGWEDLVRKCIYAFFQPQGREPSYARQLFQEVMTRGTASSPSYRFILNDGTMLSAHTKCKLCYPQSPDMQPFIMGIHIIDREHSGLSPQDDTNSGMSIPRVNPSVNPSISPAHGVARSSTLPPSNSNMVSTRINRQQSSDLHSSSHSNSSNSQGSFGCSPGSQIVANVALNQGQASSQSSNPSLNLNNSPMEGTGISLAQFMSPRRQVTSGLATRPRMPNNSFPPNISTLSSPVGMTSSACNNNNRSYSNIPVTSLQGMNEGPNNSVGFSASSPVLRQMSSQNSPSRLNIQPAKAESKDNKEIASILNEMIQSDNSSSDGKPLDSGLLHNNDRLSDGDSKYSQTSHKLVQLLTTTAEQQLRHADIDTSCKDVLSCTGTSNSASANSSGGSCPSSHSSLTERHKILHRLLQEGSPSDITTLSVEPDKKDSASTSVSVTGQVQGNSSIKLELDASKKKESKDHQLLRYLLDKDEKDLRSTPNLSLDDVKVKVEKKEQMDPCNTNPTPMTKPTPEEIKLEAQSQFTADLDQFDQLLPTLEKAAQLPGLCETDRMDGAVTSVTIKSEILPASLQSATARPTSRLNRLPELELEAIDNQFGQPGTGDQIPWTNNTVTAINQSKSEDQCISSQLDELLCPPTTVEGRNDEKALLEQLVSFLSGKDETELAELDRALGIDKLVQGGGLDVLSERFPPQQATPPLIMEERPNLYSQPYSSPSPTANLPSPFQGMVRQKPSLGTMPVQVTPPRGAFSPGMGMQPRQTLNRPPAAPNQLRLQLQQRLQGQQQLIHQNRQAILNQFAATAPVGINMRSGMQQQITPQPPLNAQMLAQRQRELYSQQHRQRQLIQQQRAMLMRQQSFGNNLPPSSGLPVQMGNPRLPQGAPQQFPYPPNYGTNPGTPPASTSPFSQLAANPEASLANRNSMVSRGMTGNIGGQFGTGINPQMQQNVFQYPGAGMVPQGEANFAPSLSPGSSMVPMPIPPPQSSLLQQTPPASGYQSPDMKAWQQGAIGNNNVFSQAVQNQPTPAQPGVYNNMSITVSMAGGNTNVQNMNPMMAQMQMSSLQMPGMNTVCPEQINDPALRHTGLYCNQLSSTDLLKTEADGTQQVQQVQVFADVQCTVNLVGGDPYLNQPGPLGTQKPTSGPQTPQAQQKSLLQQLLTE
Chain of Protein phosphatase methylesterase 1 (Homo sapiens) (Q9Y570 whole entry, looked up): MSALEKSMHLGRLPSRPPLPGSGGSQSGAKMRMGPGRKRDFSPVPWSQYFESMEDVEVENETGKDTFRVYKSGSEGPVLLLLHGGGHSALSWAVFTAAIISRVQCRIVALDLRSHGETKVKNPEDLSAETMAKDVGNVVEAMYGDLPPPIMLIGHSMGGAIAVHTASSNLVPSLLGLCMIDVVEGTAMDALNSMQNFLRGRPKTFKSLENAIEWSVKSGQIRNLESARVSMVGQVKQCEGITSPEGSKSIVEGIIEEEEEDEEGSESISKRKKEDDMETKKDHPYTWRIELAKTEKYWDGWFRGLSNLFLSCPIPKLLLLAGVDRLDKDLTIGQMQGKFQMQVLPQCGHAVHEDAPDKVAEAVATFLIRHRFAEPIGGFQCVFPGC
Chain of Glutathione S-transferase omega-1 (Homo sapiens) (P78417 whole entry, looked up): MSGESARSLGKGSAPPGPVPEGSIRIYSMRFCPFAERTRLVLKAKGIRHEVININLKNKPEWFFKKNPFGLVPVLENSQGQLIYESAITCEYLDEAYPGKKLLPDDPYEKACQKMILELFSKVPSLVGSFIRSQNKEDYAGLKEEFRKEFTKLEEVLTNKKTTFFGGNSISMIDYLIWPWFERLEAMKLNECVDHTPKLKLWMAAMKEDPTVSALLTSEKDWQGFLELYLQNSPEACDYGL
Chain of Platelet-activating factor acetylhydrolase IB subunit alpha1 (Homo sapiens) (Q15102 whole entry, looked up): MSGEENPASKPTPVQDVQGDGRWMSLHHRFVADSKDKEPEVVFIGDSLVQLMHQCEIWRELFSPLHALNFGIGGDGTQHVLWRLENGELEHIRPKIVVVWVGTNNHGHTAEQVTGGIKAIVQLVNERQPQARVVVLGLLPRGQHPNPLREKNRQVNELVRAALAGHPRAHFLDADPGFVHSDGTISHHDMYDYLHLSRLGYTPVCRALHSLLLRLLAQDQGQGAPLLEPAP

What is called inhibition is the drop in the measured response relative to a control, in per cent. Consider `CC(C)(C)OC(=O)c1c(N)n(CCCN2CCCC2=O)c2nc3ccccc3nc12`, for which the inhibition in [1] is 57.9% (active).
Consider `O=C1OC(Nc2cc(Br)cc3cccnc23)c2ccccc21` (stereo not drawn), for which the inhibition is 6.18% in test [2]; 16.4% in [3]; 25.9% in [4]; 31.6% in test [5]; 13.6% in [6].
For `CCc1ccc(S(=O)(=O)/N=C2\C=C(Nc3ccc(O)cc3)C(=O)c3ccccc32)cc1` the same measures were 36.8% (active), 90.1% (active), 105% (active), 96% (active) and 94.3% (active).
As to `O=C1C(SCCO)=C(SCCO)C(=O)c2ccccc21`, the inhibition is 38.3% (active) in [2]; 26.2% in test [3]; 76.3% (active) in test [4]; 74.8% (active) in test [5]; 46.1% (active) in test [6].
On the same counts, the results for `Cc1cccc(-n2c3nc(=O)[nH]c(=O)c-3cc3cc([N+](=O)[O-])ccc32)c1` are 50.6% (active), 20.4%, 42.1% (active), 47.4% (active) and 27.6%.
Regarding `COc1ccc(/C=C2\CN(Cc3ccccc3)C/C(=C\c3ccc(OC)c(O)c3)C2=O)cc1O`, the inhibition in test [2] is -5.14%; in test [7], 59.2% (active); in test [8], 0.48%; in test [9], 12.4%; in test [10] it was 73.1% (active); in test [11] it was 22.9%.
As to `O=[N+]([O-])c1ccc(C=Nc2ccc(Cl)cc2Cl)s1`, in [1], the inhibition was 11.6%.
For `COc1cccc2c1C(=O)c1c(O)c3c(c(O)c1C2=O)C[C@](O)(C(C)=O)C[C@H]3O[C@@H]1C[C@@H](N)[C@@H](O)[C@@H](C)O1`, the inhibition in test [2] is 40.8% (active); in test [3], 67% (active); in [4], 104% (active); in test [5], 92.5% (active); in [6], 77.3% (active); in [10] it was 40.6% (active). In test [11], the inhibition was 41.1%.
As for `COc1cccc(-c2nc(NC(C)C)c3ccccc3n2)c1O`, the inhibition was 23.6% in test [2]; 21.2% in test [3]; 46.5% (active) in test [4]; 57% (active) in test [5]; -1.3% in [6].
For the molecule `COc1ccc(N2CCN(c3ncnc4c3[nH]c3ccccc34)CC2)cc1`, the inhibition in [2] was 28% (active); in test [12], 3.21%; in test [9] it was 24.6%.
Turning to `Cc1cc(C)c(S(=O)(=O)/N=C2/C=C(Sc3ncn[nH]3)C(=O)c3ccccc32)cc1C`, the inhibition is 17.7% in test [2]; 27.3% in test [3]; 77.8% (active) in [4]; 72.5% (active) in test [5]; 39.7% (active) in [6].
For `Cc1ccc(NC(=O)c2ccc(Nc3c([N+](=O)[O-])cc([N+](=O)[O-])cc3[N+](=O)[O-])cc2)cc1`, the inhibition in test [2] is 30.6% (active); in test [7], 7.5%; in test [8], 2.96%; in test [10], 50% (active); in test [11], 27.1%.
Consider `COCCn1c(N)c(C(=O)NCC2CCCO2)c2nc3ccccc3nc21` (stereo not drawn), for which the inhibition in test [2] is 15.1%; in test [3], 26.9%; in test [4], 47.2% (active); in [5] it was 50.4% (active); in test [6], -14.9%.
Consider `COc1ccc2c(c1)[nH]c1c(N3CCN(Cc4ccc5c(c4)OCO5)CC3)ncnc12`, for which the figures for the inhibition in test [2], in [4] and in test [5] were 14.8%, 50.2% (active) and 53.7% (active), respectively.
For `COc1cccc(/C=N/NC(=O)c2cc3c(OC)ccc(OC)c3[nH]2)c1O`, the inhibition in [2] was 32.6% (active); in test [12], 28.5%; in test [9] it was 29.7% (active); in test [10], -23.7%; in [11], 28.4%.
`COC(=O)N1C(=O)[C@](c2ccccc2)(C2CCCC2)N1C(=O)OC`: the inhibition in [2] was 86.9% (active); in test [10] it was -1.09%; in [11], -4.92%.
For the molecule `Cc1ccc(C(C)C)c(OCc2ccc(C(=O)N/N=C/c3ccc(O)c(O)c3)cc2)c1`, the inhibition in test [2] is -9.52%; in test [10] it was -11%; in [11] it was 62.6% (active).
Turning to `COc1cc(OC)c2cc(C(=O)N/N=C/c3cccc(OC)c3O)[nH]c2c1`, the inhibition is 39.4% (active) in test [2], 17.7% in test [12] and 6.13% in test [9].
As to `O=C1C(Cl)=C(Nc2ccc3cn[nH]c3c2)C(=O)c2ccccc21`, the inhibition is 31.7% (active) in [2], -24% in test [10] and 52.9% (active) in test [11].
For `CC(=O)C1C(=O)c2c(cccc2[N+](=O)[O-])C1=Nc1ccc(S(N)(=O)=O)cc1` (stereo not drawn) the same measures were 30.2% (active), -19.4% and 2.35%.
On to `NNC(=O)c1oc2nc(-c3ccccc3)cc(-c3ccco3)c2c1N`, for which the inhibition in test [13] was 18.2%.
As to `O=C(c1[nH]ncc1-c1ccc(Cl)cc1)C1CO1` (stereo not drawn), the inhibition in test [14] was 57.3% (active); in test [15] it was 7.58% (active); in test [16] it was 34.3% (active).
For the molecule `O=C1Nc2c(Br)cc(Br)cc2C1(O)N1CCOCC1` (stereo not drawn), the inhibition in [17] is 8.59%.
Still for that read-out and setting: for `CC(=O)N(C1=C(Cl)C(=O)c2ccccc2C1=O)c1ccc(C(=O)O)cc1` the value was 25.6% (active).
Regarding `Cc1cccc(N2CCN(c3ccc(NC(=O)/C=C\C(=O)O)cc3)CC2)c1`, the inhibition in test [18] was 6.16%.

These data come from PubChem BioAssay.
